Laboratory results as given in PubChem BioAssay (NCATS).
Inconclusive results are not listed. Entries that show only a call come without a potency. Activity calls are given as the source filed them. The call rests on the fitted dose curve; in most records, active means well fitted inhibition curve with a large enough effect; inconclusive means small, poorly fitted or top-dose-only effect; inactive means flat fitted curve, though single readings scatter.

Columns and labels:
[1] = molecular target: Glutathione peroxidase 1 (Homo sapiens) (UniProt P07203); assay: Primary qHTS Assay for Inhibitors of Recombinant Selenoprotein Glutathione Peroxidase 1 (GPX1) (AID 1845191)
Summary of the method: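 GPX1 10 nM, GR 100 nM, GSH 1 mM, NADPH 0.5 mM, CHP 0.5 mM (final). 30-min cpd preincubation, RT. Ex340/Em450 read t=0, t=15 min.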

[2] = molecular target: Phospholipid hydroperoxide glutathione peroxidase GPX4 (Homo sapiens) (UniProt P36969); assay: Primary qHTS Assay for Inhibitors of Recombinant Selenoprotein Glutathione Peroxidase 4 (GPX4) (AID 1845192)
Summary of the method: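 qHTS, GR-coupled: GPX4 200 nM + cpd 30 min RT → GSH 1 mM, NADPH 0.5 mM, GR 100 nM → CHP 0.5 mM start; fluor 340/450 at t0 and t15 min; no-enzyme wells as control.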
Further: nearly all actives have a fitted effect of over 65% in size.

Sequence of Phospholipid hydroperoxide glutathione peroxidase GPX4 (Homo sapiens) (P36969 whole entry, looked up): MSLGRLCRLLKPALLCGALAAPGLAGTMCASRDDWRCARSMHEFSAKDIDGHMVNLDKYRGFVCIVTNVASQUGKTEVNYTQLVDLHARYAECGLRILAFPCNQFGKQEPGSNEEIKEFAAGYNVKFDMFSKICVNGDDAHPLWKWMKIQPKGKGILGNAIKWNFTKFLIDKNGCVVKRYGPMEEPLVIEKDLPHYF
Sequence of Glutathione peroxidase 1 (Homo sapiens) (P07203 whole entry, looked up): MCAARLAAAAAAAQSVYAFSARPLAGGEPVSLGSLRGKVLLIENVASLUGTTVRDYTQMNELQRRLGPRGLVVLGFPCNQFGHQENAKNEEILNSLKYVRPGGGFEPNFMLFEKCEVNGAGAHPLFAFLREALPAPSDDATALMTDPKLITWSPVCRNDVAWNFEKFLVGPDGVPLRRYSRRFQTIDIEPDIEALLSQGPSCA

SMILES | Potency [1] | Potency [2]
C[C@@H](CN1CCC(Cc2ccccc2)CC1)[C@@H](O)c1ccc(O)cc1 | inactive | inactive
c1ccc2sc(SSc3nc4ccccc4s3)nc2c1 | inactive | inactive
CCOC(=O)C1=C(C)NC(C)=C(C(=O)OCC)C1c1c(F)c(F)c(F)c(F)c1F | inactive | inactive
O=C(O)c1cc(=O)c2ccccc2[nH]1 | inactive | inactive
O=C(Nc1ccccc1)c1cc([N+](=O)[O-])ccc1Cl | inactive | inactive
CC[C@H]1OC(=O)[C@H](C)C(O[C@H]2C[C@@](C)(OC)[C@@H](O)[C@H](C)O2)[C@H](C)[C@@H](OC2O[C@H](C)C[C@H](N(C)C)[C@H]2O)[C@](C)(O)C[C@@H](C)CN(C)[C@H](C)[C@@H](O)[C@]1(C)O (stereo not given in full) | inactive | inactive
NCCCS(=O)(=O)O | inactive | inactive
Oc1ccccc1O | inactive | inactive
O=Nc1ccc2oc(=O)ccc2c1 | inactive | inactive
Cc1c(C(=O)O)c(O)cc2c1C(=O)c1c(O)c([C@@H]3O[C@H](CO)[C@@H](O)[C@H](O)[C@H]3O)c(O)c(O)c1C2=O | inactive | inactive
Clc1ccc(N2CCN(Cc3cc4ccccn4n3)CC2)cc1 | inactive | inactive
C=C[C@H]1CN2CC[C@@H]1C[C@@H]2[C@@H](O)c1ccnc2ccc(OC)cc12 | inactive | inactive
COc1ccccc1CNCCCCCCNCCCCCCCCNCCCCCCNCc1ccccc1OC | inactive | inactive
CCOC(=O)c1ccccc1O | inactive | inactive
O=C1/C(=C/c2ccsc2)CC/C1=C\c1cccs1 | inactive | inactive
Nc1c(CC(=O)O)cccc1C(=O)c1ccc(Br)cc1 | inactive | inactive
Cc1ccc(C(=O)c2ccc(CC(=O)O)n2C)cc1 | inactive | inactive
CC(C)NCC(O)COc1cccc2ccccc12 (stereo not given) | inactive | inactive
NS(=O)(=O)C#Cc1ccccc1 | inactive | inactive
NC(N)=NC(=O)c1nc(Cl)c(N2CCCCCC2)nc1N | inactive | inactive
S=c1[nH]c2ccccc2s1 | inactive | inactive
C[N+]1(C)C2CC(OC(=O)[C@H](CO)c3ccccc3)CC1C1OC12 (stereo not given in full) | inactive | inactive
CC(C)(C=O)Cc1cc(C(C)(C)C)c(O)c(C(C)(C)C)c1 | inactive | inactive
CCC(CO)Nc1nc(NCc2ccccc2)c2ncn(C(C)C)c2n1 (stereo not given) | inactive | inactive
C[N+]1(C)CCC(OC(=O)C(c2ccccc2)c2ccccc2)CC1 | inactive | inactive
COc1cc(OC)c(/C=C2/C(=O)Nc3ccccc32)c(OC)c1 | inactive | inactive
CCNC(=O)[C@H]1O[C@@H](n2cnc3c(N)nc(NCCc4ccc(CCC(=O)O)cc4)nc32)[C@H](O)C1O (stereo not given in full) | inactive | inactive
Nc1nc(SCc2ccc([N+](=O)[O-])cc2)c2ncn([C@@H]3O[C@H](CO)[C@@H](O)[C@H]3O)c2n1 | inactive | inactive
CCCN(CC1CC1)c1nc(C)nc(Nc2c(Cl)cc(Cl)cc2Cl)c1Cl | inactive | inactive
O=C(O)c1ccccc1Nc1cccc(C(F)(F)F)c1 | inactive | inactive
